Assay outcomes: PubChem, several laboratories
Only some compounds are listed: those with a hit (about 1.6% of all), similar ones and a draw of the others.
CCHF vOTU inh – CCHFV vOTU protease inhibitors, primary screen, biochemical, Pep-AMC substrate, fluorescence. 370,000 tested, 0.55% active. AID 651958, 2012. Crimean-Congo hemorrhagic fever virus L polyprotein viral ovarian tumor (vOTU) protease …. inhibition, % at 11.5 µM; in the data active = inhibition above about 30%
Sa RN4220 lethal – growth inhibition of S. aureus RN4220, primary screen, OD600; 16 h; inhibition, % (no concentration beside the values); 330,000 tested, 0.33% active; AID 1259311, 2017; in the data active = inhibition above about 85%
Mtb hypoxia inh – PubChem AID 1159583; M. tuberculosis hypoxia-regulated fluorescent reporter, fluorescence; fluorescence inhibition, % (concentration not given with the values); 300,000 tested, 0.1% active; in the data active = fluorescence inhibition mostly above about 23%, no sharp cut-off; inactive = mostly below about 17%
RecA intein inh – Mtb RecA intein splicing inhibitors, primary screen, biochemical, fluorescence, HTS | Protein RecA (Mycobacterium tuberculosis (strain ATCC 25618 / H37Rv)), P9WHJ3 | cell-free RecA intein splicing | 290,000 tested, 0.75% active | inhibition, % (test concentration not listed); in the data active = inhibition above about 30%
Target sequence (P9WHJ3 whole entry, looked up): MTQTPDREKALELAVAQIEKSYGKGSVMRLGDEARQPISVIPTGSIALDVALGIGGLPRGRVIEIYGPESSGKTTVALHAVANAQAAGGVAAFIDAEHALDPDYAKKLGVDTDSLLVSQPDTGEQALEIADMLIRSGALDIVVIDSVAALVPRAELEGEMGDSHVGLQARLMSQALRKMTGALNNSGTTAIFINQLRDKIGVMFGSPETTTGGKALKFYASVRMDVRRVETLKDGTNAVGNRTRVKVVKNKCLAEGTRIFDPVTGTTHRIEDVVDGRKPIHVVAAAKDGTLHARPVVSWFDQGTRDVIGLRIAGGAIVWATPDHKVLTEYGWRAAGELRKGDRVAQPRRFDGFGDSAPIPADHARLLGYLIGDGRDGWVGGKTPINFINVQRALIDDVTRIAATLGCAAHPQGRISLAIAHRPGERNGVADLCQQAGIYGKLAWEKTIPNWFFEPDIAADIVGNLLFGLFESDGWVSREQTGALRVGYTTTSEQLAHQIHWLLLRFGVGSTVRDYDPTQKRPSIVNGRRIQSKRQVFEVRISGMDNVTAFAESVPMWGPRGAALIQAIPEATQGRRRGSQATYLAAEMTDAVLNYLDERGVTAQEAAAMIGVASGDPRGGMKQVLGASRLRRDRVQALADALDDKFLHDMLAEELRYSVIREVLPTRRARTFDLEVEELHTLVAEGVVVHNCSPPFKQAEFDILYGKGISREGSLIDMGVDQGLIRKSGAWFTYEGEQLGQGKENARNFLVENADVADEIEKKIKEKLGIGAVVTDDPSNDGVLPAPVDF
BJeLR viability – MLPCN primary cell-based screen for lethality selective to Ras in HRASV12 cells; AID 1554, 2009; BJeLR (HRASV12) viability, CellTiter-Glo ATP luminescence, 48 h; inhibition, % (test concentration not listed); 300,000 tested, 0.17% active; in the data active = inhibition above about 50%
Sa ugtP lethal – growth inhibition of ugtP-null S. aureus, primary screen, RN4220 ugtP deletion, OD600. 16 h. growth inhibition, % (no concentration beside the values). 330,000 tested, 0.54% active; in the data active = growth inhibition above about 68%
GFP chromo cs – counter-screen: blocks GFP chromophore formation, dose response, counter-screen, biochemical, fluorescence, homogeneous; shares compounds with RecA intein inh; cell-free GFP chromophore formation; EC50, µM; 2,100 tested, 83% active; AID 434968, 2010; call rule not given here
A number is an active result; n = inactive; x = no result given.

SMILES	CCHF vOTU inh	Sa RN4220 lethal	Mtb hypoxia inh	RecA intein inh	BJeLR viability	Sa ugtP lethal	GFP chromo cs
COc1cc(C2CC(c3cccs3)=NN2C(=O)CCl)ccc1OC(F)F (configuration not stated)	n	x	x	80.0	95.8	x	1.8
CCc1ccc(NC(=O)c2nc(S(=O)(=O)Cc3ccccc3)ncc2Cl)cc1	n	x	x	39	n	x	2.2
Oc1ccc(N=Cc2ccc(O)c(O)c2)cc1	x	n	n	86	n	n	24
COc1ccc(C2CC(c3cccs3)=NN2C(=O)CCC(=O)O)cc1 (configuration not stated)	n	n	n	n	n	n	x
COC(=O)C1=C(C)OC(N)=C(C#N)C1c1ccco1 (configuration not stated)	n	n	n	n	n	n	x
COC(=O)C1=C(c2ccc(Cl)c(C(F)(F)F)c2)CC2CCC1N2C (configuration not stated)	x	n	n	x	x	n	x
CC(=O)Nc1ccc(NC(=O)c2nc(S(=O)(=O)Cc3cccc(C)c3)ncc2Cl)cc1	n	x	x	31	n	x	20
Cc1ccc(-c2[nH]nc3c2C(C)C(C#N)=C(N)O3)cc1 (configuration not stated)	n	n	n	88	n	n	0.5
Cc1cccc(N=c2c([N+](=O)[O-])nn(-c3ccc(Cl)cc3)n2O)c1	n	n	n	n	n	n	x
COc1ccc(CNC(=O)C(c2ccc(C)o2)N(C(=O)c2snc(C(N)=O)c2N)c2ccccc2OC)cc1 (configuration not stated)	n	n	n	36	n	n	n
COc1ccc(NC(=O)N(C)C[C@H]2OCCCC[C@@H](C)Oc3ccc(N(C)C)cc3C(=O)N([C@H](C)CO)C[C@@H]2C)cc1	n	x	x	x	x	x	x
Cc1cc(=O)n(CCCc2ccccc2)[nH]1	n	n	n	91.9	n	n	8.02
CCOc1ccc2c(c1)-c1c(ssc1=S)C(C)(C)N2	x	n	n	51	n	n	12
NCCCCC(NC(=O)C1CCNCC1)c1nnc(C(N)Cc2ccc(O)cc2)o1 (configuration not stated)	x	n	n	x	x	n	x
C=CC[N@@+]12CC[C@@]34c5ccccc5N5C=C6C7CC8[C@@]9(CC[N@@+]8(CC=C)CC7=CCO)c7ccccc7N(C=C(C(CC31)C(=CCO)C2)C54)C69 (some centres not stated)	x	n	n	x	x	n	x
COc1ccc(-c2c(=O)n(OC)c3ccccc3[n+]2[O-])cc1OC	n	n	n	42	n	n	n
CCCCN1/C(=C/c2ccc3ccccc3[n+]2CC)Sc2ccccc21	x	x	x	x	n	x	x
COCc1[nH]nc2c1C(c1ccsc1)C(C#N)=C(N)O2 (configuration not stated)	n	n	n	64	n	n	35
CCn1c(=O)c(C(=O)NNC(=O)Cc2ccccc2)c(O)c2ccccc21	n	n	n	x	n	n	x
N#CC1=C(N)Oc2n[nH]c(-c3ccc(F)cc3)c2C1c1cccnc1 (configuration not stated)	n	x	x	75	n	x	16
CC(=O)O[C@H]1CC[C@]2(C)C3CC[C@@]4(C)C(C[C@@H](O)[C@@H]4O)C3[C@@H](OC(C)=O)C[C@H]2C1 (some centres not stated)	n	x	x	x	x	x	x
COc1ccc(NC(=O)COc2ccc(C(=O)NCc3cccnc3)cc2OC)cc1	n	n	n	x	x	n	x
C=CCCC(Cc1ccc(F)cc1)C(=O)OCC(NC(=O)C(CC=C)CC(=O)NCCO)C(C)(C)C (configuration not stated)	x	n	n	x	x	n	x
CC(C)C(CN(N=O)C(Cc1ccccc1)CN(C)N=O)N(CCc1ccccc1)N=O (configuration not stated)	x	n	n	x	x	n	x
CCN(C[C@H]1N[C@@](Cc2ccccc2)(C(=O)OC)[C@H]2C(=O)N(Cc3ccccc3)C(=O)[C@@H]12)S(=O)(=O)c1ccc(OC)cc1	n	n	n	x	x	n	x
O=C(NCc1cccnc1)/C(=C\c1ccc(-c2cccc(Cl)c2)o1)S(=O)(=O)c1ccccc1	n	n	n	54	n	n	35
